The source of these data is PubChem BioAssay AID1220 (Sanford-Burnham Center for Chemical Genomics, 2008).

Screen size: about 190,000 compounds; about 1,300 (0.68%) were called active. The sample holds actives, similar compounds and a random draw of the others, so the mix is not that of the screen. Rule as the data show it: active = inhibition above about 50%; inactive = the rest.

The target in the assay is Mannose-6-phosphate isomerase (Homo sapiens) (UniProt P34949). The assay is described as follows: human PMI inhibitors, high substrate, primary screen, biochemical, fluorescence intensity, high mannose 6-phosphate (AID 1220). To be noted: recombinant PMI enzyme, coupled fluorescence intensity; at 20 µM; hits give high values.
Chain of Mannose-6-phosphate isomerase (Homo sapiens) (P34949 whole entry, looked up): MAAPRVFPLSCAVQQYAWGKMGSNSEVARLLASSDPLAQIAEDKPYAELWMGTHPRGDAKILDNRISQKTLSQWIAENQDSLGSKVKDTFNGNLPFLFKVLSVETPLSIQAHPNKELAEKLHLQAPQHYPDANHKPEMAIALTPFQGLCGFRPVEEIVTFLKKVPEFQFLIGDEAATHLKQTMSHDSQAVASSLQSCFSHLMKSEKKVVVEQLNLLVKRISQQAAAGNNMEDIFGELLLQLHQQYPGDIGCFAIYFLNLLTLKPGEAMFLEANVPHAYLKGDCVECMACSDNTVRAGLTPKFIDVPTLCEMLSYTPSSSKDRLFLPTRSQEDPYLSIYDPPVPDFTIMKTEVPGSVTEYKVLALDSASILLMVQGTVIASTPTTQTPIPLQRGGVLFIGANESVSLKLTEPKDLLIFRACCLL
In the case of `COc1ccc(O[C@H]2C=C[C@@H](c3ccccc3)O[C@@H]2COC(=O)CC/C(C)=N/OC[C@@H](O)COCc2ccco2)cc1`, the inhibition (usually the change of the read-out against control, counted positive when it falls) is 19.3% (inactive).
On to `c1cncc(-c2nn[nH]n2)c1`, for which the inhibition is -12.1% (inactive).
The figure for `CC(/C=N/NC(=O)c1cc(-c2ccccc2)nc2ccccc12)=C\c1ccco1` is 63.2% (active); for `CCn1c(COc2ccc3c(c2)OCO3)nnc1SCC(=O)O` it is -46.4% (inactive).
Regarding `O=c1cc(CO)oc(C(Nc2cccc([N+](=O)[O-])c2)c2ccccn2)c1O` (configuration not stated), the inhibition is 28.5% (inactive).
In the case of `Cc1cccc(Cn2ccc(NC(=O)c3cccnc3)n2)c1` it was -9.3% (inactive).
On to `CCNC(=S)Nc1cc(OCC)c(N2CCOCC2)cc1OCC`, for which the inhibition is 58% (active).
In the case of `O=C(/C=C/c1ccc(Cl)cc1Cl)N1CCc2ccccc21` it was -2.2% (inactive); in that of `O=C(Nc1ccc2c(c1)OCO2)c1ccc(S(=O)(=O)NCC2CCCO2)cc1` (configuration not stated), -2.4% (inactive).
With `C=CCNC(=S)Nc1cccc(N)c1`, the inhibition was 57.6% (active).
Consider `Cc1cc(/C=C2\SC(N)=NC2=O)c(C)n1-c1ccc(F)cc1`, for which the inhibition is 32.4% (inactive).
In the case of `COc1cc(CN2CCC(C(=O)N3CCN(c4ccccc4F)CC3)CC2)cc(OC)c1O` it was 53.7% (active).
As to `Cc1cccc(C)c1N(CC(=O)N1CCN(c2ccccc2F)CC1)S(C)(=O)=O`, the inhibition is 1.2% (inactive).
With `CC1=CC(=O)C=C(C)C1=NOc1ccccc1[N+](=O)[O-]`, the inhibition is 54.8% (active).
As to `CCOC(=O)Cc1csc(NC(=O)NC2(C(F)(F)F)Oc3ccc(Cl)cc3O2)n1` (configuration not stated), the inhibition is 47.9% (inactive).
On to `CN(C)S(=O)(=O)c1cccc(N2C(=O)CC3(CCCCC3)CC2=O)c1`, for which the inhibition was 0.9% (inactive).
Consider `COc1ccc(C(=O)N/C(=C/c2cccs2)c2nc3ccccc3[nH]2)cc1OC`, for which the inhibition is 3.9% (inactive).
As to `CCN(C#N)c1nc(NC(C)C)nc(NC(C)(C)C)n1`, the inhibition is 5.4% (inactive).
The figure for `CN1c2ccccc2N(C)C1(C)c1ccccc1` is 31.1% (inactive); for `NC(=O)C1(N2CCCCC2)CCN(CC(=O)Nc2cc(Cl)ccc2Cl)CC1` it is 7.2% (inactive).
As to `COc1cccc(/C=N\NC(=O)C2C(=O)NCC2c2ccccc2)c1O` (configuration not stated), the inhibition was -17% (inactive).
Consider `COc1ccc2c(c1)CC/C(=C\C=C\c1ccccc1)C2=O`, for which the inhibition is 52.8% (active).
As for `CC1(C)CC(=O)c2cnc3c(C#N)cnn3c2C1`, the inhibition was 6.6% (inactive).
On to `CCOCCCn1c(=N)c(C(=O)NCc2ccc3c(c2)OCO3)cc2c(=O)n3ccccc3nc21`, for which the inhibition was -7.7% (inactive).
`N#CC1=C2SCN(Cc3ccco3)CN2C(=O)CC1c1c(F)cccc1Cl` (configuration not stated): the inhibition was -26.5% (inactive).
As for `CC(C)(C)/C(COc1ccccc1[N+](=O)[O-])=N/O`, the inhibition was 5.7% (inactive).
As to `O=C(O)c1cc(S(=O)(=O)N2CCOCC2)ccc1N1CCOCC1`, the inhibition was -9.3% (inactive).
In the case of `COc1ccccc1NC(=S)NCc1ccco1` it was -7.4% (inactive).
As to `O=C(/C=C/c1ccc(-c2ccccc2[N+](=O)[O-])o1)c1ccccc1`, the inhibition was 47.3% (inactive).
For `COc1ccc(NC(=O)C(c2cc3c(cc2[N+](=O)[O-])OCO3)N(C)c2ccccc2)cc1` (configuration not stated), the inhibition is 43.1% (inactive).
As for `O=C(NCC(=O)N1CCN(S(=O)(=O)c2cccs2)CC1)c1ccc(Cl)cc1`, the inhibition was 5.3% (inactive).
For the compound `O=C(Nc1nc2ccc(F)cc2s1)C1CCN(S(=O)(=O)c2cc([N+](=O)[O-])ccc2Cl)CC1`, the inhibition is 13.7% (inactive).
`Cn1cc(S(=O)(=O)CC(=O)N2CCCc3ccccc32)c2ccccc21`: the inhibition was 6.6% (inactive).
As for `Oc1ccc(N=Nc2c(O)ccc3ccccc23)cc1`, the inhibition is 20.8% (inactive).
For the compound `O=c1[nH]c2cc3c(cc2cc1CN(CC1CCCO1)S(=O)(=O)c1ccccc1)OCCO3` (configuration not stated), the inhibition was 4.9% (inactive).
In the case of `COc1ccc(OC)c(NC(=O)NC2(C(F)(F)F)Oc3ccccc3O2)c1`, the inhibition was 58% (active).
Take `CC1=CC(C)(C)N(C(=O)CCl)c2cc(C)ccc21`: the inhibition is -1.9% (inactive).
`CN(CC(=O)N1CCCCC1)S(=O)(=O)c1cccc2cccnc12`: the inhibition was 13.4% (inactive).
In the case of `Cc1cc(NC(=O)c2sc(Nc3ccc(F)c(Cl)c3)nc2N)no1` it was -10.8% (inactive).
The figure for `CC(C)CC(=O)Nc1ccc2nn(-c3ccccc3)nc2c1` is 26.4% (inactive); for `NC(=O)NC(=O)CC1S/C(=N/N=C2\CSC(=O)N2)NC1=O` (configuration not stated) it is 50.5% (active); for `O=C(NCc1ccccn1)c1cccs1` it is 4.7% (inactive).
In the case of `COCc1cc(CN2CCCC2)c(O)c2ncccc12`, the inhibition is 35.4% (inactive).
For `CCCC(=O)OCCNc1cc(SCc2ccco2)c2nonc2c1[N+](=O)[O-]`, the inhibition is 40.5% (inactive).
With `COc1ccc2[nH]c(=O)c(CNc3cccc(C)c3)cc2c1`, the inhibition was 55.1% (active).
Turning to `Cc1ccc2cc(CN(Cc3cccs3)Cc3nnnn3CC3CCCO3)c(=O)[nH]c2c1C` (configuration not stated), the inhibition was 0.6% (inactive).
The figure for `CC1CCN(C(=S)Nc2ccc(F)cc2)CC1` is -10.5% (inactive); for `COc1ccc(OCC(=O)N2CCN(c3cccc(C(F)(F)F)c3)CC2)cc1` it is 15.4% (inactive).
For `COc1ccc(C2CCCN2C(=S)Nc2ccc(C)cc2Cl)cc1OC` (configuration not stated), the inhibition was 2.1% (inactive).
As for `COc1cc2c(C#N)c(N3CCN(C)CC3)nc(N)c2c(N)n1`, the inhibition was 34.6% (inactive).
With `Cc1ccc2c(c1)N(CC(=O)N1CCN(c3nc4ccccc4s3)CC1)C(=O)C(C)O2` (configuration not stated), the inhibition was 0.6% (inactive).
The figure for `CCN1CCN(Cc2nc3c(c(=O)n(C)c(=O)n3C)n2CCc2ccccc2)CC1` is -1.1% (inactive); for `Cc1nn(CCc2nn[nH]n2)c2nc(-c3ccc(Br)cc3)cc(C(F)(F)F)c12` it is 4.9% (inactive); for `COc1ccc(/C=N/Nc2nnc(C)n2N)cc1OC` it is 67.2% (active).
Turning to `COc1ccc(N2C(C(C)=O)=NN(c3ccccc3)C2c2cccs2)cc1` (configuration not stated), the inhibition was 10.7% (inactive).
The figure for `CC(C(=O)Nc1cccc([N+](=O)[O-])c1)N1CCN(C/C=C/c2ccccc2)CC1` (configuration not stated) is 12% (inactive).
Consider `COc1ccc(Oc2ccccc2C#N)cc1`, for which the inhibition is 4.7% (inactive).
For the compound `O=C(Nc1cccnc1)C1CCCN(S(=O)(=O)c2ccccc2)C1` (configuration not stated), the inhibition was -2% (inactive).
`COc1ccc2c(c1)Cc1sc(NC(=O)c3cccnc3)nc1-2`: the inhibition was 64.2% (active).
Take `O=C(CNC(=O)C1COc2ccccc2O1)N/N=C\c1cccc(O)c1` (configuration not stated): the inhibition was -10.8% (inactive).
`Cc1cc(C)n(C(=O)CCCCCC(=O)n2nc(C)cc2C)n1`: the inhibition is -6.2% (inactive).
As for `O=C(COC(=O)[C@H](Cc1ccccc1)NC(=O)c1ccco1)NC(c1ccccc1)c1ccccc1`, the inhibition is 11.5% (inactive).
`Cc1cc(N2CCOCC2)nc2ccc(NC(=S)N3CCN(c4ccccc4)CC3)cc12`: the inhibition was 52.5% (active).
Consider `COc1ccc2c(c1)CC/C(=C\C=C\c1ccccc1OC)C2=O`, for which the inhibition is 53.3% (active).
Take `Cc1cc(NC(=O)c2c(F)cccc2F)n(-c2nc3ccccc3[nH]2)n1`: the inhibition was 3% (inactive).
The figure for `CN(C(=O)c1cccnc1)c1nnc(-c2ccccn2)s1` is 2% (inactive); for `N#CC(C#N)=C1C=C2C=C(N3CCCCC3)CCC2CC1` (configuration not stated) it is 58.7% (active); for `CCCCOc1ccc(CN2CCCCC2)cc1` it is 14.9% (inactive).
On to `CCn1c(CSCc2ccc(Cl)cc2)n[nH]c1=S`, for which the inhibition was -10.7% (inactive).
On to `O=c1[nH]cnc2ccsc12`, for which the inhibition is -6% (inactive).
`O=C(CCNC(=O)Cn1ccc2ccccc2c1=O)NCCCN1CCOCC1`: the inhibition was 10.9% (inactive).
In the case of `N#C/C(=C\c1ccc(-c2ccc(F)cc2)o1)C(=O)Nc1nc(-c2cccs2)cs1` it was 30.8% (inactive).
In the case of `Cc1nc(-c2ccccc2)nc2[nH]c(C(C)C)cc(=O)c12` it was 16.9% (inactive); in that of `CCCCc1c(C)nc2ccccc2c1SCCC#N`, -31.5% (inactive).
As for `CCS(=O)(=O)N1CCN(S(=O)(=O)c2ccccc2)CC1`, the inhibition was 1.8% (inactive).
The figure for `CCCCNC(=O)c1onc(CSc2cc(C)cc(C)c2)c1C(=O)O` is -4% (inactive); for `O=C(Oc1c(CN2CCOCC2)cc(Cl)c2cccnc12)c1ccc(F)cc1` it is 40.1% (inactive).
As to `O=C(Nc1ccc([N+](=O)[O-])cc1)C1C(c2ccccc2)=C1c1ccccc1`, the inhibition is 1.6% (inactive).
On to `Cc1ccc(-c2csc(NC(=O)CSc3ncn(-c4ccccc4)n3)n2)cc1`, for which the inhibition is 0% (inactive).
In the case of `O=C1C=C(NCc2ccccc2)c2ccccc2C1=O` it was 7.9% (inactive); in that of `Cc1cc(=O)oc2c(CN(CC(C)C)CC(C)C)c(O)ccc12`, -3.3% (inactive); in that of `CCC(=O)NC(c1ccc(N(C)C)cc1)c1c(O)ccc2ccccc12` (configuration not stated), 62% (active).
With `Cc1cc(C)nc(N(C#N)S(=O)(=O)c2ccc(Br)cc2)n1`, the inhibition was -3.3% (inactive).
Consider `CCOc1ccc(S(=O)(=O)n2cc(F)c(=O)[nH]c2=O)cc1`, for which the inhibition is 11.2% (inactive).
Regarding `COc1ccc(/C=N/Nc2nonc2N)cc1OC`, the inhibition was -6.6% (inactive).
The figure for `CC(=O)c1cccc(NC(=O)CN2C(=S)NC(C)(C)CC2C)c1` (configuration not stated) is -1.5% (inactive); for `CCOC(=O)C1CCN(C(=S)Nc2cccc(C)c2C)CC1` it is 52.8% (active).
Consider `CN1/C(=C\C(=O)c2ccco2)c2ccccc2CC1(C)C`, for which the inhibition is -4.8% (inactive).
As to `Brc1ccc(-c2ccc(/C=N/Nc3nc(N4CCOCC4)nc(N4CCOCC4)n3)o2)cc1`, the inhibition was 5.4% (inactive).
For the compound `O=C(Nc1ccc2c(c1)OCCO2)c1ccc(Br)s1`, the inhibition was -2.3% (inactive).
In the case of `CCC(C)(C)n1nnnc1CN1CCC(NC(=O)c2ccc(Br)cc2)CC1` it was 7% (inactive); in that of `COC(=O)CCSc1cc(NCCOC(C)=O)c([N+](=O)[O-])c2nonc12`, 43.1% (inactive); in that of `CC(CNc1ccccc1O)C(=O)O` (configuration not stated), 64.7% (active).
On to `CSc1cccc(NC(=O)C2CCN(S(C)(=O)=O)CC2)c1`, for which the inhibition was 5.6% (inactive).
Regarding `COc1ccccc1NC(=O)/C(C#N)=C/c1cc([N+](=O)[O-])ccc1N1CCCC1`, the inhibition is -6.4% (inactive).
As for `O=C(Nc1ccc(Cl)cc1)N(Cc1nnc2n1CCCCC2)c1ccccc1`, the inhibition is -8.1% (inactive).
The figure for `O=C1NC(c2ccccc2)=C(c2nc3ccccc3s2)C(c2ccccc2)N1` (configuration not stated) is 14.1% (inactive).
As to `O=C1c2ccccc2C(Nc2ccc3c(c2)OCO3)N1Cc1ccco1` (configuration not stated), the inhibition is 57.7% (active).
In the case of `CC1(C)CC(=O)C=C(Nc2ccccc2O)C1`, the inhibition was 7.6% (inactive).
As for `CCOc1ccc(C(C)NC(=S)NC2CCCCC2)cc1OCC` (configuration not stated), the inhibition is 6% (inactive).
As for `O=S(=O)(c1ccccc1)N1CCN=C1SCc1ccc(Cl)cc1`, the inhibition was 51.5% (active).
The figure for `CCCN(CCC)C(=S)NC(=O)c1ccc(Cl)cc1Cl` is 87.2% (active).
